# Reference: PubChem BioAssay AID1839 (Johns Hopkins Ion Channel Center, 2009)
# Hit rate of the full screen: of about 2,400 compounds, about 220 (9.2%) were called active. This is one part of a sample in which actives are shown more often than they occur. A number with no mark means an inactive call.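 The calls were made as follows: active = signal change above the mean of dofetilide-free buffer controls plus 3 SD, so a positive margin; inactive = the rest.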
# Test: nonspecific flux effects in parental CHO-K1, confirmation, counter-screen for hERG block protection project, cell-based, CHO-K1 parental line, FluxOR thallium flux (AID 1839);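 also: compounds applied alone with no dofetilide to cells lacking hERG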
# Details: CHO-K1 parental cells, FluxOR thallium flux fluorescence; at 10 µM
row,Structure (SMILES),"signal change vs control minus 3*SD hit threshold (margin above threshold, higher = more increase)"
1,Clc1ccc(Nc2nc3cccnc3s2)cc1,-29.8%
2,O=C(Nc1nnc(-c2ccc3c(c2)CCCC3)o1)c1ccc(Cl)cc1Cl,-21.2%
3,O=c1c2[nH]c3ccccc3c2nc2n1CCCS2,-3.7%
4,CC(NC(=O)CCNC(=O)c1ccco1)c1ccc(F)cc1 (stereo unspecified),-35.2%
5,CCn1c(SCC(=O)NC(=O)NCc2ccco2)nc2sc(C)c(C)c2c1=O,-17.8%
6,Cc1ccc(C(=O)NC(=S)N(C)Cc2ccccc2)cc1,-19.2%
7,O=C(O)c1ccc(S(=O)(=O)/N=C2\C=C(Nc3ccccc3F)C(=O)c3ccccc32)cc1,-14.9%
8,Cc1ccc(OCC(=O)NC(=S)Nc2ccc(Br)cn2)cc1C,-27.8%
9,CCOC(=O)C1=C(N)Oc2cc(O)ccc2C1c1cccnc1 (stereo unspecified),-22.5%
10,CCn1c(O)c(N=NC2=NC(=O)CS2)c2cc(C)ccc21,-27.3%
11,Cc1ccc(-c2onc3ccc(Cl)cc23)cc1,-25.3%
12,Cc1ccccc1NC1=C/C(=N\S(=O)(=O)c2ccc(C(=O)O)cc2)c2ccccc2C1=O,-22%
13,CCCN(Cc1ccccc1)C(=S)NC(=O)c1ccccc1[N+](=O)[O-],24.3% (active)
14,Cc1ccc(NC(=S)NC(=O)c2sc3ccccc3c2Cl)c(C(=O)O)c1,-25.3%
15,Cc1nn(C)c(C(=O)NC(=S)Nc2ccc([N+](=O)[O-])cc2)c1Cl,-13.2%
16,Cc1ccccc1NC(=O)CN1C(=O)S/C(=C\c2ccc(-c3cccc(C(=O)O)c3C)o2)C1=O,-33.5%
17,COc1ccc(C2N=C(c3ccccc3)C(C)(C)N2O)cc1 (stereo unspecified),-23.4%
18,Cc1ccc(N=Cc2cc(Br)cc(Cl)c2O)cc1,-4.8%
19,O=C(COc1ccc2c3c(c(=O)oc2c1)CCC3)N[C@@H](Cc1ccccc1)C(=O)O,-5.5%
20,Cn1c(O)c(N=Nc2nc(-c3ccccc3)cs2)c2ccccc21,31.7% (active)
21,CCOc1ccccc1Nc1nc(-c2sc(C)nc2C)cs1,-38.3%
22,S=c1[nH]nc(-c2ccc(Cl)cc2)n1Cc1ccccc1,-36.8%
23,COc1nnc(-c2ccc(C)c(S(=O)(=O)NC(C)(C)CO)c2)c2ccccc12,-25.8%
24,CCOC(=O)c1c(NC(=O)/C=C/c2ccco2)sc(C)c1C,-32.2%

row,Structure (SMILES),"signal change vs control minus 3*SD hit threshold (margin above threshold, higher = more increase)"
1,O=C(NC(=S)Nc1ccccc1N1CCCC1)c1ccco1,-20.8%
2,COC(=O)n1c(=S)oc2cc(Cl)ccc21,-22.1%
3,Cc1sc2ncnc(SCC(=O)NC(=O)c3cccn3C)c2c1C,-30.1%
4,COc1ccc(-c2csc(NC(=S)NC(=O)c3cccs3)n2)cc1OC,-41.1%
5,O=[N+]([O-])c1cc(S(=O)(=O)/N=C(/c2ccccc2)N2CCOCC2)ccc1Cl,-31.7%
6,O=c1c2ccccc2nc(-c2cccc(Cl)c2)n1O,0.8% (active)
7,Cc1ccc(NC(=O)C(=O)NNC(=O)c2ccccc2C)cc1Cl,35% (active)
8,S=c1nc[nH]c2c1sc1nc(N3CCOCC3)c3c(c12)CCCC3,1.1% (active)
9,S=c1nc(-c2ccccc2)[nH]c2ccc(Br)cc12,52.8% (active)
10,COc1ccc(C(=O)NNC(=O)C(=O)Nc2cccc3ccccc23)cc1,12.2% (active)
11,Cc1ccc2[nH]c3c(c2c1)CNCC3,-32%
12,O=C(NC(=S)NCc1ccccc1)c1cccs1,-11.1%
13,COc1ccccc1NC(=S)NC(=O)c1ccc(-c2ccc(Cl)cc2)o1,-22.6%
14,Cc1ccc(SCc2ccc(C(=O)N3CCCC3)cc2)cc1,-17%
15,CN(C)c1ccc(C(CNS(=O)(=O)c2ccc([N+](=O)[O-])cc2)N2CCCC2)cc1 (stereo unspecified),-29%
16,Cc1cc(C(=O)NNC2CC(=O)N(c3ccc4ccccc4c3)C2=O)c(C)o1 (stereo unspecified),-24.7%
17,C=CCSc1nc2sc3c(c2c(=O)n1CC)CCc1ccccc1-3,-22.2%
18,O=C(NC(=S)Nc1nc(-c2ccccc2)cs1)c1cncc(Br)c1,-17.9%
19,C=CCN(CC=C)C(=S)NC(=O)c1ccc(C)c(Br)c1,48.9% (active)
20,CCOC(=O)N1CCN(C(=O)CN(c2ccc(OCC)cc2)S(C)(=O)=O)CC1,-29.2%
21,CCOc1ccc(S(=O)(=O)Nc2nc3ccccc3nc2-n2ccc(=NC(=O)c3cccs3)cc2)cc1,-31.9%
22,CCOC(=O)c1c(O)c2ccccc2n(C)c1=O,-25%
23,Cc1cccc(/C=N/n2c(COc3ccccc3)n[nH]c2=S)c1,-23.1%
24,COc1ccc(C(=O)CC(=O)C(=O)Nc2ccc(Cl)cc2)cc1,-16.3%

row,Structure (SMILES),"signal change vs control minus 3*SD hit threshold (margin above threshold, higher = more increase)"
1,COc1ccc(C(=O)NC(=S)N(Cc2ccccc2)Cc2ccccc2)cc1,7.4% (active)
2,COCCCn1c(=S)[nH]c2sc3c(c2c1=O)CCCC3,2.5% (active)
3,O=c1c2cc(Br)ccc2nc(-c2ccccc2)n1O,5.2% (active)
4,Cc1ccnc(SCCn2c(N3CC(C)OC(C)C3)nc3c2c(=O)n(C)c(=O)n3C)n1 (stereo unspecified),-31.9%
5,O=C(CCC(=O)Nc1ccccc1)NNC(=O)c1ccco1,-34.1%
6,Cc1occc1C(=O)NNC(=S)NC(=O)COc1ccc(Cl)cc1Cl,-23.7%
7,COc1ccc(CCNC(=O)CSc2ccc3nnc(CCNC(=O)c4ccccc4)n3n2)cc1OC,-23.3%
8,COc1cc(CNn2nnnc2N)ccc1OCC(=O)NC(C)(C)C,-34.7%
9,Cc1sc2nc(C(C)C)nc(SCC(=O)NCc3ccco3)c2c1C,-12.6%
10,COc1cccc(C(=O)NNC(=O)C(=O)Nc2cccc3ccccc23)c1,11.1% (active)
11,Cc1cccc(/C=N/NC(=O)c2cc(Br)ccc2O)n1,-26.5%
12,CCOc1ccc(/C=C2\CCc3ccccc3C2=O)cc1,-33.6%
13,Cc1nnc(NC(=O)C2CCCN(S(=O)(=O)c3ccccc3C(F)(F)F)C2)s1 (stereo unspecified),-12.2%
14,Cc1cccc(NC(=S)NC(=O)c2ccc(Br)o2)c1C,-13.6%
15,Cc1ccc(N2CCN(C(=O)N3CCCC3)CC2)cc1C,-15.1%
16,CCC1CCCCN1C(=S)NC(=O)c1cccs1 (stereo unspecified),-31.1%
17,CC/C(=N\NC(=S)Nc1cccc(C)c1)c1ccccc1,-31.9%
18,CC(C1CC2CCC1C2)n1c(-c2cccs2)n[nH]c1=S (stereo unspecified),-18.6%
19,CSC(=S)N/N=C/c1ccccc1,18.1% (active)
20,COc1ccc(NC(=S)NC(NC(=O)c2cccc3ccccc23)C(Cl)(Cl)Cl)c([N+](=O)[O-])c1 (stereo unspecified),-33.1%
21,CCC1(c2ccccc2)NC(=S)N(c2ccc(C)c(C)c2)N1 (stereo unspecified),48.1% (active)
22,CN(CCc1ccccn1)C(=O)CCC1CCCN(C(=O)c2ccsc2)C1 (stereo unspecified),-22.3%
23,Cn1cc([N+](=O)[O-])c(C(=O)NCc2cc3cc(Cl)ccc3[nH]2)n1,-24.3%
